Laboratory results: PubChem BioAssay AID372 (MTDP, 2006)
Screen size: about 100,000 compounds; about 770 (0.77%) were called active. Cut-off read from the data, not from the text of the source: active = inhibition above about 50%; inactive = the rest. What follows is part of a selection rich in actives, with near analogues and random picks from the rest.

The molecules below were run against Gag-Pol polyprotein (Human immunodeficiency virus type 1 group M subtype B (isolate HXB2)) (UniProt P04585) (assay: RNase H inhibition, HIV 1 Gag Pol polyprotein, FRET biochemical assay, screening (AID 372)). Conditions: HIV-1 RT RNase H, FRET RNA/DNA substrate fluorescence; at 10 µM; stronger effect = higher value.

Compound	inhibition
O=C(O)c1ccc(C(=O)Nc2ccc(I)cc2)c(C(=O)O)c1	9% (inactive)
COc1cccc(N2C(=O)/C(=C/c3ccc([N+](=O)[O-])cc3)SC2=S)c1	7% (inactive)
COc1ccc2oc(=O)c(C(=O)Nc3cccc([N+](=O)[O-])c3)cc2c1	55% (active)
Cc1cc(C)cc(N2C(=O)NC(=O)/C(=C\c3c(C)n(C)c4ccccc34)C2=O)c1	12% (inactive)
O=C1NC(=O)N(Cc2ccco2)C(=O)/C1=C\c1ccc(-c2ccc(Cl)c(Cl)c2)o1	41% (inactive)
Clc1cccc(Cl)c1OCCN1CCCC1	56% (active)
CCc1ccc(-c2nc3cc(NC(=O)Cc4ccc(Cl)cc4)ccc3o2)cc1	25% (inactive)
O=[N+]([O-])c1ccc(N2CCOCC2)cc1Sc1cccc2cccnc12	24% (inactive)
Cc1c(N2C(=O)/C(=C/c3cccc([N+](=O)[O-])c3)SC2=S)c(=O)n(-c2ccccc2)n1C	13% (inactive)
O=[N+]([O-])c1ccc(C2Nc3c(cccc3[N+](=O)[O-])C3C=CCC32)cc1 (centres undefined)	35% (inactive)
CCOC(=O)C1=C(C)N=c2s/c(=C\c3ccc(-c4ccc(OC)cc4[N+](=O)[O-])o3)c(=O)n2C1c1ccc(SC)cc1 (centres undefined)	52% (active)
NC(=O)c1cccc2c1NC(C(=O)O)C1CC=CC21 (centres undefined)	22% (inactive)
O=C(COc1ccccc1Cl)Nc1cccc(NC(=O)c2ccccc2)c1	6% (inactive)
Cc1sc(NC(=O)COc2ccc(Cl)cc2Cl)c(C(N)=O)c1C	9% (inactive)
COc1ccc(C(=O)NC(=S)Nc2cc(-c3nc4ccccc4[nH]3)ccc2C)cc1[N+](=O)[O-]	18% (inactive)
CC(=O)c1cccc(NC(=O)c2ccc(OC3CSC3)cc2)c1	8% (inactive)
Oc1cccc(-c2nc(-c3ccccc3)c(-c3ccc(Br)cc3)[nH]2)c1	22% (inactive)
O=[N+]([O-])c1ccc(-c2ccc(/C=N/n3cnnc3)o2)c(Br)c1	12% (inactive)
O=C(N/N=C\c1ccc[nH]1)c1cccc2c3c([nH]c12)CCCC3	24% (inactive)
COc1cc(CN2CCN(Cc3ccc4c(c3)OCO4)CC2)c([N+](=O)[O-])cc1OC	6% (inactive)
CC(C)Cn1nc(-c2ccccc2)c2ccccc2c1=O	18% (inactive)
CC(C(=O)N1CCOCC1)N1C(=O)c2cccc3cccc(c23)C1=O (centres undefined)	19% (inactive)
O=C1N=c2ccc(Cl)cc2=C1c1sc(=O)n(-c2ccccc2)c1O	42% (inactive)
CCN(CC)CCOc1c(Cl)cc(C)cc1Cl	2% (inactive)

Compound	inhibition
O=C(Nc1ccc(F)cc1)Nc1nnc(-c2ccccc2SCc2ccccc2)s1	25% (inactive)
S=C(NCCc1ccccn1)Nc1ccc(Cl)cc1Cl	50% (active)
CCOc1ccc(-c2nc3cc(NC(=S)NC(=O)c4ccccc4C)ccc3o2)cc1	61% (active)
N#C/C(=C\c1ccc(-c2ccc([N+](=O)[O-])cc2Br)o1)C(N)=O	22% (inactive)
CCOC(=O)c1c(-c2ccc(C(C)C)cc2)csc1N	27% (inactive)
COc1cc(/C=C2\SC(=Nc3ccc(C)c(Cl)c3)NC2=O)ccc1C	56% (active)
Cc1ccc(C(=O)NNC(=S)NC(C)(C)C)cc1	6% (inactive)
O=C(Nc1ccc2oc(-c3ccc(F)cc3Cl)nc2c1)c1cc(Cl)ccc1Cl	18% (inactive)
COc1ccc(-c2csc(N3N=C(c4ccc(Cl)cc4)CC3c3ccc(OC)c(OC)c3)n2)cc1F (centres undefined)	3% (inactive)
CC(C)(C)c1ccc(C(=O)Nc2ccc(NC(=O)c3sc4ccccc4c3Cl)cc2)cc1	24% (inactive)
CCN(CC)c1ccc(N2C(=O)/C(=C\c3ccc(C)o3)SC2=S)cc1	3% (inactive)
COc1ccc(-c2cc(-c3ccccc3)nc(-c3ccc(C)o3)c2)cc1	16% (inactive)
CC(=O)N(C1=C(Cl)C(=O)c2ccccc2C1=O)c1ccc(Br)cc1	69% (active)
Cc1ccc(OCC(=O)Nc2cccc(-c3nc4cc(Cl)ccc4o3)c2C)c(C)c1	27% (inactive)
CC(=O)n1ccc(C(=O)Nc2ccc(Cl)c(Cl)c2)n1	2% (inactive)
Cc1ccc2c(c1)N(C(=O)c1ccccc1Br)C(C)(C)c1ssc(=S)c1-2	33% (inactive)
O=C(c1nn2c(C(F)(F)F)cc(-c3cccs3)nc2c1Br)N1CCOCC1	0% (inactive)
COc1cc([N+](=O)[O-])ccc1NC(=S)NC(=O)c1ccccc1	3% (inactive)
CCOC(=O)C1=C(c2ccccc2)OC(N)=C(C#N)C1c1cccs1 (centres undefined)	15% (inactive)
CCc1c(C)sc(NC(=O)C2CCCCC2C(=O)O)c1C#N (centres undefined)	75% (active)
Oc1ccc(/C=N/n2c(-c3ccccc3)n[nH]c2=S)cc1O	55% (active)
N#C/C(=C/c1ccc(O)cc1)C(=O)Nc1ccc(O)cc1	8% (inactive)
CC1=C(C(=O)OCCc2ccccc2)C(c2ccc(Cl)c([N+](=O)[O-])c2)C2=C(CCCC2=O)N1 (centres undefined)	2% (inactive)
O=C(Nc1sc2c(c1C(=O)Nc1ccccc1)CCCCC2)c1ccc([N+](=O)[O-])cc1	27% (inactive)

Compound	inhibition
CCCCCCOC(=O)C1=C(C)NC(=O)NC1c1ccc(Br)cc1 (centres undefined)	53% (active)
Cc1cc(OCC(=O)Nc2ccccn2)cc(C)c1Cl	2% (inactive)
CCOC(=O)C1=C(C)N=c2s/c(=C\c3ccc(-c4ccc(Br)cc4[N+](=O)[O-])o3)c(=O)n2C1c1ccccc1 (centres undefined)	48% (inactive)
O=C(c1c(Cl)cccc1Cl)N1CCN(c2ccccc2)CC1	6% (inactive)
O=C(CCCN1C(=O)/C(=C/c2ccccc2Cl)SC1=S)Nc1cccc(F)c1	14% (inactive)
CSCCC(NC(=O)c1ccccc1)C(=O)OCC(=O)Nc1cc(C)on1 (centres undefined)	11% (inactive)
COc1cc(/C=C2\SC(=S)NC2=O)cc(Cl)c1OS(=O)(=O)c1ccccc1	11% (inactive)
CCCCOc1ccc(C(=O)NC(=S)Nc2cccc(Cl)c2Cl)cc1	15% (inactive)
O=C(Nc1ccc(Cl)cc1)O/N=C\c1ccc(Br)cc1	29% (inactive)
COc1cccc2c1NC(c1ccc([N+](=O)[O-])cc1)C1CC=CC21 (centres undefined)	51% (active)
O=C(Nc1nnc(-c2cccc([N+](=O)[O-])c2)s1)Nc1ccc(Cl)cc1Cl	43% (inactive)
Cc1nnc(N/N=C/c2cccc([N+](=O)[O-])c2)[nH]c1=O	8% (inactive)
CCOC(=O)C1=C(C)N=c2s/c(=C\c3ccc(-c4ccc(Cl)c(Cl)c4)o3)c(=O)n2C1c1ccc(OC)cc1OC (centres undefined)	10% (inactive)
N#Cc1c(-c2ccc(Br)cc2)cc(-c2ccc3c(c2)OCO3)c(C#N)c1N	48% (inactive)
O=C(O)Cn1cc(/C=C2/C(=O)NC(=O)N(c3ccccc3F)C2=O)c2ccccc21	10% (inactive)
Cc1ccc(Cc2cnc(NC(=O)c3ccc(Br)cc3)s2)cc1	0% (inactive)
COc1ccccc1C(=O)NC(=S)Nc1cc([N+](=O)[O-])ccc1Cl	6% (inactive)
CCOC(=O)N1CCN(C(=O)c2ccc(N(Cc3ccc(Cl)cc3)S(C)(=O)=O)cc2)CC1	3% (inactive)
CC(=O)Nc1ccc(C(=O)NCc2ccco2)cc1	57% (active)
CC(C)COc1ccc(C(=O)Nc2ccc(-c3nc4ncccc4o3)cc2)cc1	8% (inactive)
O=C(NCCN1CCOCC1)c1cc2nc(-c3ccc(Cl)cc3)cc(C(F)(F)F)n2n1	0% (inactive)
O=C1N=c2ccccc2=C1c1sc(=S)[nH]c1O	6% (inactive)
COc1ccc(C(=O)NC(=S)Nc2ccc3ccccc3c2)cc1OC	17% (inactive)
Cc1cc(/C=C(\C#N)C(=O)Nc2ccccc2)c(C)n1-c1sc2c(c1C#N)CCCC2	15% (inactive)

Compound	inhibition
CC1=CC(C)(C)N(C(=O)c2ccccc2)c2ccccc21	10% (inactive)
CCOC(=O)C1=c2s/c(=C\c3ccc(O)c(OCC)c3)c(=O)n2C(N)=C(C#N)C1c1ccc(O)c(OCC)c1 (centres undefined)	4% (inactive)
C=CCN1C(=O)/C(=C\c2ccc(-c3ccc([N+](=O)[O-])cc3)o2)C(=O)NC1=S	10% (inactive)
O=C1C(Cl)=C(Cl)C(=O)N1c1cc(Cl)ccc1Cl	4% (inactive)
CCOC(=O)C1=C(C)N=c2s/c(=C\c3ccc(Br)o3)c(=O)n2C1c1ccc(OC)cc1OC (centres undefined)	23% (inactive)
O=C1CS/C(=N/N=C/c2ccc(-c3ccc(Cl)cc3)o2)N1	21% (inactive)
Cc1cc([N+](=O)[O-])ccc1-n1c(C)cc(/C=C2/C(=O)NC(=O)N(Cc3ccco3)C2=O)c1C	50% (active)
CCOc1cc(C=O)cc(Cl)c1OCc1ccc([N+](=O)[O-])cc1	54% (active)
Oc1ccc(-c2cc(-c3ccc(O)cc3)nc(-c3ccccc3)n2)cc1	31% (inactive)
COc1ccc(Br)cc1C(=O)Nc1ccc(Cl)cn1	26% (inactive)
Cc1ccc(N(CC(=O)NC2CCCCC2)S(=O)(=O)c2ccc(F)cc2)cc1	56% (active)
COC(=O)C1=C(C)N(Cc2ccccc2)C(=O)/C1=C\c1cccs1	4% (inactive)
CN(c1ccc(C(=O)Nc2cc(Cl)ccc2Cl)cc1)S(=O)(=O)c1ccccc1	54% (active)
COc1ccc(C(=O)CSc2nnc(-c3ccccc3)n2-c2ccc(Cl)cc2)cc1	6% (inactive)
O=C(Nc1ccc(S(=O)(=O)Nc2ncccn2)cc1)c1cccnc1	8% (inactive)
COc1ccccc1NC(=O)c1c(NC(=O)c2cc([N+](=O)[O-])ccc2Cl)sc2c1CCCC2	3% (inactive)
Cn1c(/C=C/c2cccc(Oc3ccccc3)c2)c([N+](=O)[O-])c(=O)n(C)c1=O	54% (active)
COc1cccc(Nc2c([N+](=O)[O-])c(=O)n(-c3ccccc3)c3ccccc23)c1	15% (inactive)
C/C(=N\Nc1cc(-c2ccccc2)nc(-c2ccccc2)n1)c1ccc([N+](=O)[O-])cc1	3% (inactive)
CCOc1ccc(N(CC(=O)Nc2cccc(C)c2)S(C)(=O)=O)cc1	17% (inactive)
CCOC(=O)C1CCCN(C(=O)c2cc(C(=O)OC)cc([N+](=O)[O-])c2)C1 (centres undefined)	16% (inactive)
Nc1[nH]n(-c2ccccc2)c(=O)c1N=Nc1ccc(Cl)cc1	9% (inactive)
